# Data as given in ChEMBL document CHEMBL3988442, “University of Dundee, Small-Polar-MMV Screening Library” (2021).
# The whole screen tested about 48,000 compounds, of which about 13,000 (27%) showed an effect of 50% or more. Some of the results follow.
# Tested on: Wolbachia pipientis
# Experiment: Anti-Wolbachia Cell-Based Screen
# Type: functional
# Design: scale not given: in the data most compounds retested in dose-response had high values
# Details: 5 µM
row,SMILES,Percent Effect
1,COc1ccc2[nH]c(CNc3cc(C4CCNCC4)nc(C)n3)cc2c1,-0.5265%
2,CC(C)c1ccc(CNC(C)c2ccc(S(C)(=O)=O)cc2)cc1 (configuration not stated),0.134%
3,CC(C)N1CCCn2nc(C(=O)NCCc3ccccn3)cc2C1,-11.55%
4,Cc1ccsc1-c1nccn1CCS(=O)(=O)N1CCCC1,-5.417%
5,Cn1cc(C(O)CNC(=O)c2sccc2OC(F)F)cn1 (configuration not stated),-0.7442%
6,c1cnc(N2CCOCC3(CCN(c4cnccn4)CC3)C2)nc1,-29.45%
7,Nc1nc2c(c(N3CCSCC3)n1)CCN(Cc1ccccn1)CC2,1.858%
8,OC[C@H]1CN(Cc2c(Cl)cncc2Cl)C[C@H]1CN1CCCC1,-2.945%
9,O=C(c1cc(-n2cccn2)ccc1Cl)N1CCC(N2CCCC2=O)CC1,95.9%
10,CCN(Cc1ccoc1)C(=O)NC1CCN(CC=C(C)C)CC1,-3.465%
11,CC(c1nc(C2CC2)no1)N(C)Cc1ccc(Cl)cc1 (configuration not stated),-4.386%
12,CCNc1ncc(CN2C[C@H]3CC[C@@H]2CN(C(=O)C2CCC2)C3)cn1,-9.372%
13,CN(CC1CC1)c1ccc2ccc(C(=O)NC3CCCCC3)cn12,118%
14,CN(C)C(CNS(=O)(=O)c1ccc(F)cc1F)c1cccn1C (configuration not stated),-13.11%
15,CC(C)CCc1noc(CN2CCCC(CNS(N)(=O)=O)C2)n1 (configuration not stated),-3.11%
16,COCc1cc(CN(C)C(=O)CCC(=O)Nc2cc(C)ccc2F)n[nH]1,-13.49%
17,COc1ccc2c(c1)CN(C)C(=O)CCN2CC(O)C(C)(C)C (configuration not stated),100.8%
18,COC(=O)CNC(=O)CSCc1nc(O)c2cc(C)sc2n1,28.1%
19,Cc1cccc(CN2CCc3[nH]nc(C(=O)N4CCOCC4)c3C2)n1,9.618%
20,Cc1cnc(N2CCCn3c(nnc3CN(C)C(C)C)C2)nc1.O=C(O)C(F)(F)F,99.73%
21,Cc1ccc(OCCNC(=O)C2CCOCC2)c(C)c1,-7.551%
22,CC(=O)Nc1ccc(Cl)c(C(=O)N(C)Cc2nc(C)c[nH]2)c1,-7.642%
23,Cc1nc(CNCC2CCCN(C(=O)OC(C)(C)C)C2)cs1 (configuration not stated),4.206%
24,COc1ccc(CNC(=O)C2(C#N)CCCC2)cc1,-22.34%
25,O=C(NCCc1nnc2n1CCC2)c1ccccc1OC1CCCC1,-0.3605%
26,CCC(NC(=O)c1coc(COc2cccc(F)c2F)n1)C(=O)NC (configuration not stated),-19.24%

row,SMILES,Percent Effect
1,Cc1cc(C(=O)NC2CCCCNC2=O)c(=O)[nH]c1C (configuration not stated),-5.405%
2,Cc1nc(NC(=O)OC(C)(C)C)sc1C(=O)O,0.0995%
3,Cc1cn(CC(=O)NCC(=O)NC2CC2)c2ccccc12,-10.11%
4,CC(C)n1cnnc1CN(C)C(=O)c1cc(COc2ccccc2)[nH]n1,-4.684%
5,Cc1ncc(C(=O)N2CCC(C(=O)NC3CCCC3)C2)c(C)n1 (configuration not stated),133.9%
6,CSc1nccn1-c1cccc(C(=O)NCC(F)(F)F)c1,95.57%
7,Cc1ccc(O)c(C(=O)N2CCCC(NC(=O)C(C)C)C2)c1 (configuration not stated),85.08%
8,CN(C)c1ccc(CNC2(c3ccc(F)cc3)CCOCC2)cc1F,-20.17%
9,CCCS(=O)(=O)N1Cc2nccn2CC(Cn2cccn2)C1 (configuration not stated),-3.213%
10,COc1cc(NC(=O)c2cc(C)sc2C)c(C(=O)N(C)C)cc1OC,-0.1136%
11,CNc1cccc(C2CCCN(C(=O)c3cnccn3)C2)n1 (configuration not stated),101.6%
12,Cc1nn(-c2ccccc2)cc1C(=O)N1CCCN2CCCC2C1 (configuration not stated),6.19%
13,Cn1ccnc1-c1cccc(NC(=O)NCCN2CCOCC2)c1,1.066%
14,Cc1nnc(NCC2(c3ccc(Cl)cc3Cl)CCOCC2)c(C#N)c1C,25.06%
15,N#Cc1ccnc(N2CCN(CC(O)c3ccccc3Cl)CC2)c1 (configuration not stated),-8.703%
16,CC(C(=O)Nc1ccnn1C(C)C)N1CCN(Cc2ccccc2)CC1 (configuration not stated),-23.16%
17,Cc1cc(F)ccc1OC1(C(=O)O)CCN(Cc2ccncc2)CC1,7.519%
18,OC1CCN(C2CCN(Cc3cnc(-c4cccs4)nc3)CC2)CC1,3.199%
19,CCc1cc(NC2CCS(=O)(=O)C2)nc(N2CCCCC2)n1 (configuration not stated),-10.03%
20,COc1ccc(Oc2ccc(CNC(=O)C3CCS(=O)(=O)C3)cn2)cc1 (configuration not stated),-6.307%
21,CCOCCC(=O)N1Cc2cnc(-c3ccccc3)nc2C1,-9.321%
22,CC(=O)c1sc(C(NC(=O)c2ccccc2)C2CC2)nc1C (configuration not stated),5.718%
23,Cc1cc2c(=O)n3c(nc2s1)CCN(Cc1[nH]cnc1C)CC3.Cl,117%
24,O=C(c1cnccn1)N1CCN(Cc2csc(-c3ccccc3)n2)CC1,5.031%
25,CN1CCN(c2cc(CNC(=O)c3ccc(=O)n(C)c3)ccn2)CC1,6.282%
26,Cc1nnc2n1CCN(C(=O)c1cc(Cl)c(Cl)n1C)C2,-5.044%

row,SMILES,Percent Effect
1,Cc1ccc(C(=O)NCc2ccccc2S(=O)(=O)N(C)CCO)cc1F,-6.958%
2,O=C(NCCCN1CCN(c2ncccn2)CC1)NCC1CCOC1 (configuration not stated),1.135%
3,Cc1c[nH]nc1C1CCN(C(=O)C2CCOCC2)C1 (configuration not stated),146.2%
4,CCc1cc(=O)[nH]c(SCc2ccccn2)n1,161.3%
5,CCNC(=O)N1CCC(=Cc2ccccc2)CC1,6.266%
6,CCn1c(CC2CCN(C(=O)c3cc(C(C)C)n[nH]3)CC2)n[nH]c1=O,-9.861%
7,CC[C@@]1(O)CCN(C(=O)CCSCc2ccc(F)cc2)C[C@H]1O,8.229%
8,Cn1ccnc1CN1C[C@@H](CN2CCCCCC2)[C@@H](CO)C1,-5.321%
9,CC(OCc1ccccc1)C(=O)NCc1ccc(N(C)C)cc1 (configuration not stated),130.9%
10,Cc1ccc(CN2C[C@H]3C(=O)N(CC4CC4)C[C@@]3(C(=O)O)C2)c(F)c1F,26.68%
11,CN1CCN(c2ccc(C(=O)N3CCCC(c4ncc[nH]4)C3)cc2)CC1 (configuration not stated),-9.853%
12,Fc1ccc2[nH]c(C3CCCN3CCc3ccccn3)nc2c1 (configuration not stated),17.03%
13,Cn1ncc2c(=O)[nH]c(CN3CCCC3Cc3ccccc3)nc21 (configuration not stated),-2.22%
14,C1CN(c2nc3c(c(NC4CC4)n2)CN(CC2CCOC2)CC3)CCO1 (configuration not stated),-9.007%
15,Nc1nc(CCCNC(=O)c2ccccc2C2CCNC2)cs1 (configuration not stated),16.63%
16,CC(=O)NCCc1nc(C(C)C)nn1-c1ccncc1C,-7.062%
17,c1ccc(-c2cc(CN3C[C@@H]4CC[C@H](C3)N(CC3CCC3)C4)on2)cc1,10.47%
18,COc1cc(C(=O)N2CCC(c3n[nH]c(C4CC4)n3)CC2)ccc1C,15.65%
19,COc1ccc(Br)cc1SCCCS(C)(=O)=O,100.1%
20,COCCC(=O)N1CCCC(c2nc(O)cc(-c3ccncc3)n2)C1 (configuration not stated),119.6%
21,CCC(CC)C(=O)NC1CCCc2nc(N3CCOCC3)ncc21 (configuration not stated),97.19%
22,CCCN1CCCn2nc(CNC(=O)CN(C)C3CCCC3)cc2C1,-1.804%
23,O=C(NCC(O)c1ccc(F)cc1)C1CCN(C2CCCCC2)CC1 (configuration not stated),4.274%
24,Cn1ccc(CN2CCC(Cc3ccccc3)CC2)cc1=O,141.3%
25,Cn1ccc(CN2CCC(CO)CC2)cc1=O,-2.803%
26,CN(CC(=O)NCC(F)(F)F)Cc1cccc2c1OCCO2,-18.06%

row,SMILES,Percent Effect
1,NC(=O)c1csc(N2C[C@@H](CN3CCC(O)CC3)[C@@H](CO)C2)n1,99.75%
2,Cn1nccc1C(=O)N1C[C@@H]2CN(S(C)(=O)=O)CCO[C@@H]2C1,115.5%
3,Cn1ccnc1CN1CCC2(CC1)COCCN(S(C)(=O)=O)C2.O=C(O)C(F)(F)F,104.9%
4,Cc1cccc(C(=O)NC2CCN(c3cnn(C)c3)C2=O)c1C (configuration not stated),3.687%
5,Cn1cnc2c1C(COCc1cccnc1)N(Cc1ccccc1)CC2 (configuration not stated),2.197%
6,N#Cc1ccc(S(=O)(=O)Nc2ccccc2C#N)cn1,-3.183%
7,Cc1noc([C@@]23CCO[C@@H]2CCN(CC2CCOCC2)C3)n1.O=C(O)C(F)(F)F,-22.2%
8,COc1ccc2c(c1OC)Cc1c-2nc(N)c(C#N)c1C1CCOC1 (configuration not stated),97.76%
9,CC(=O)N1CCC(Cc2cnc(Nc3cc(C)on3)cn2)CC1,121.6%
10,CCc1nsc(N2CCC3(CC2)OCCO3)n1,-6.104%
11,O=C1COc2ccc(S(=O)(=O)NCc3ccccc3)c3c2N1CCC3,-7.83%
12,CO[C@H]1CN(S(=O)(=O)c2ccccc2F)C[C@@]12CCCO2,166.4%
13,CCn1cc(N)c(-c2nnc3n2CCC3)n1,92.6%
14,CCOC(=O)N1CCN(C(=O)c2cc(-c3ccccc3F)on2)CC1,1.064%
15,Cc1ccc(NC2CCCN(CCCc3ccccc3)C2)nn1 (configuration not stated),90.19%
16,CN(C(=O)COc1ccc(F)cc1)[C@@H]1CC[C@@H](n2ccnc2)[C@@H]1O,128.1%
17,COc1ccc(C2CCCCCN2S(=O)(=O)N(C)C)cc1 (configuration not stated),-32.58%
18,CN1CCC(c2cc(CCO)ncn2)C1 (configuration not stated),105.5%
19,COc1ccc(NCc2c[nH]nc2-c2cccnc2)cc1,-7.559%
20,CC1CN(C(=O)CN(Cc2ccccc2Br)C2CC2)CCO1 (configuration not stated),15.13%
21,OCCN1CCC(Cc2nccs2)CC1,98.4%
22,O=C(N1CCCO1)[C@]12COC[C@H]1CN(Cc1nccs1)C2.O=C(O)C(F)(F)F,-2.706%
23,Cl.Cn1cncc1CN1CCc2nc3sccc3c(=O)n2CC1,103.5%
24,Nc1ccnc(CNc2cc(F)ccc2OCC2CCCO2)n1 (configuration not stated),-8.979%
